Assay results from PubChem BioAssay AID590 (National Center for Advancing Translational Sciences (NCATS), 2007).
About 6,500 (11%) of roughly 59,000 compounds were called active. About 15% were inconclusive and are not listed. Cut-off read from the data, not from the text of the source: active = max dye-equivalent concentration above about 10 nM; inconclusive = mostly about 1.1 nM to 9.6 nM; inactive = weaker than that. The list comes from a sample in which actives are over-represented; it also holds similar structures and randomly drawn compounds.

assay: qHTS Assay for Spectroscopic Profiling in A350 Spectral Region; settings: Compound autofluorescence, 340/450 nm, Alexa 350 dye-equivalents; active compounds read high

Max dye-equivalent concentration, active:
C#CCN1C(=O)C(O)(CC(=O)c2cc(OC)ccc2OC)c2ccccc21 (stereo unspecified) 14 nM, Cc1c(S(=O)(=O)O)ccc(N=Nc2c(O)c(C(=O)O)cc3ccccc23)c1Cl 12 nM, CCOC(=O)N1CCN(C(=O)C2CCN(c3ncnc4c3sc3cccc(F)c34)CC2)CC1 18 nM, CCOC(=O)c1c(NC(=O)c2cccs2)sc(C)c1C 180 nM, Fc1ccc(-c2ccc(-c3nn4c(-c5ccco5)nnc4s3)o2)cc1 68 nM, CN1CCN(S(=O)(=O)c2ccc3[nH]cc(C(=O)O)c(=O)c3c2)CC1 12 nM, CC1CCCCN1CC(=O)NCc1ccc2c(c1)OCO2 (stereo unspecified) 50 nM, O=c1[nH]c(=O)n(Cc2ccco2)c2c1C(C(F)(F)F)(C(F)(F)F)N=C(c1ccco1)N2 18 nM, O=C(CN1CCOCC1)N1CCCc2c1c(=O)oc1ccc(OCc3ccccc3)cc21 41 nM, CCCCNc1nc2ccccc2nc1NS(=O)(=O)c1cccs1 61 nM, COc1ccc(C(=O)n2nc(-c3ccc(C)cc3)nc2N)cc1OC 31 nM

Max dye-equivalent concentration, inactive:
O=C(COc1ccccc1F)NC1CC1, O=C(O)c1ccc(C(=O)c2ccccc2C(=O)O)cc1C(=O)O, c1ccc(CSc2nnc(-c3ccco3)n2Cc2ccccc2)cc1, CC(C)C(c1nnnn1C1CCCC1)N1CCN(c2ccccc2F)CC1 (stereo unspecified), CCOCCCNC(=O)c1c[nH]c2cc(C)ccc2c1=O, COc1ccc(OC)c(CNC(=O)C2CCCN(c3nc4ccccc4o3)C2)c1 (stereo unspecified), Cc1ccccc1NC(=O)CNc1ccccc1N1CCCCC1, COc1cc([C@H]2c3cc4c(cc3[C@@H](O[C@@H]3O[C@H]5CO[C@@H](C)O[C@]5(O)C[C@H]3O)[C@@H]3COC(=O)[C@H]23)OCO4)cc(OC)c1O, COc1ccc2[nH]cc(CCNc3ncnc4ccc(-c5ccc(C(=O)N(C)C)cc5)cc34)c2c1, C=CCn1c(C)cc(C(=O)CN2C(=O)c3ccccc3C2=O)c1C, COc1ccc(CCN(Cc2cc3cccc(C)c3[nH]c2=O)C(=O)N2CCCC2)cc1OC, O=C(Nc1ccc(S(=O)(=O)N2CCCCC2)cc1)c1cnccn1, O=C(COC(=O)c1ccc(Oc2ccccc2)cc1)Nc1nnc(-c2ccccc2)o1, COc1cccc(NC(=O)c2ccccc2SC)c1, Cc1ccc(C(=O)COc2cccc(NC(=O)c3ccco3)c2)cc1, Clc1ccc(C(c2ccc(Cl)cc2)n2cc[n+](C[C@@H](OCc3ccc(Cl)cc3Cl)c3ccc(Cl)cc3Cl)c2)cc1, CN1CCN(c2nc3c(c(=O)[nH]c(=O)n3C)n2Cc2cccc3ccccc23)CC1, CCCn1c(SCC(N)=O)nnc1C(C)C, N#Cc1cccc(NC(=O)CCC2CCCC2)c1, CC(=O)N1CCC2(CCCN(Cc3ccc(C#N)cc3)C2)CC1, O=S1(=O)CC(NCc2ccccc2)C(Nc2ccc(Cl)cc2)C1 (stereo unspecified), CC(=O)Nc1ccc(NS(=O)(=O)c2cc(C)sc2C)cc1, O=C(CSc1nc2ncccc2[nH]1)Nc1ccc2c(c1)OCCO2, COC(=O)c1ccc(CSc2nc3ccccc3c(=O)n2-c2cccc(OC)c2)o1, O=C(OCc1cc2ccccc2[nH]c1=O)c1cccnc1, CCOc1ccc(C(C)C)cc1S(=O)(=O)n1nc(C)cc1C, O=C1CSC(=O)N1CCOCCN1C(=O)CSC1=O, CCN(CC)CCCNC(=O)c1cc(-c2cccc(Cl)c2)on1, CCOC(=O)COc1ccc(Cl)cc1C1NC(=O)NC(C)=C1C(C)=O (stereo unspecified), c1ccc(-c2nnc3n2NC(c2ccc4c(c2)OCO4)S3)cc1 (stereo unspecified), CC(C)(C)c1ccc(C(=O)CSc2ncn[nH]2)cc1, O=C(c1ccc([N+](=O)[O-])cc1)[C@@H](Br)[C@@H](Br)c1ccnc2ccccc12, CCN(Cc1ccncc1)C(=O)c1cccc(S(=O)(=O)N2CCOCC2)c1, CCNS(=O)(=O)c1ccc(NC(=O)Nc2cccc(OC)c2)cc1, Cc1[nH]c2ccccc2c1C(=O)CSCC(=O)O, CCC(c1nnnn1Cc1ccco1)N(CCc1ccccc1)Cc1cc2ccc(OC)cc2[nH]c1=O (stereo unspecified), Cc1ccc(C(CC(=O)O)Nc2nc(N3CCCCC3)nc(N3CCCCC3)n2)cc1 (stereo unspecified), O=C(CN1CCN(S(=O)(=O)/C=C/c2ccccc2)CC1)NC(=O)NCc1ccco1, Cc1cc2c(cc1C)NC(c1ccccn1)C1=C(CC(C)(C)CC1=O)N2 (stereo unspecified), O=C(/C=N/O)Nc1ccccc1
